Screening results from PubChem BioAssay.
B2AR arrestin = qHTS assay of beta-arrestin-biased ligands of beta2-adrenergic receptor; Beta-2 adrenergic receptor (Homo sapiens), P07550; beta-arrestin recruitment to beta2AR, cell-based reporter; Potency, µM (highest dose often 46.1 µM), for inactives: at the highest dose activation, actives largely listed as activators; actives 0.02% (n = 330,000); AID 492947, 2010;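 note: potency is the fitted concentration of half-maximal effect; 0% = DMSO controls and full agonism = EC100 isoproterenol or metaproterenol; nearly all actives have a fitted effect of over 65% in size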
Target sequence (P07550 whole entry, looked up): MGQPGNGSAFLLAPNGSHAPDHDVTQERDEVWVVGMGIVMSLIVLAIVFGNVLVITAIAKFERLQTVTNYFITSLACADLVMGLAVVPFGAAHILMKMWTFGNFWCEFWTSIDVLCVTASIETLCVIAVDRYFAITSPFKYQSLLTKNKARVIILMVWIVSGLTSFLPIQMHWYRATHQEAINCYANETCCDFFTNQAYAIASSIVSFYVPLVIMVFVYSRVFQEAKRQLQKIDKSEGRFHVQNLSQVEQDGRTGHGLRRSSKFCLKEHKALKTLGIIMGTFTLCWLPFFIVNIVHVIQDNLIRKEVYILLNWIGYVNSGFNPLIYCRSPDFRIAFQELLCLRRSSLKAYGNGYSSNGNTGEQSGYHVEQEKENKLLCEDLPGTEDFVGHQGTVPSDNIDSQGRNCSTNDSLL
CtBP-E1A blk = qHTS Assay for Inhibitors of the CtBP/E1A Interaction; CtBP / adenovirus E1A interaction (AlphaScreen); AlphaScreen GST-E1A/His-CtBP binding, 1536-well; active compounds read low; activity change, % (test concentration not listed); actives 0.49% (n = 340,000); AID 651724, 2012; in the data active = activity change below about -65%; inconclusive = mostly about -30% to -63%; note: % is set by controls: 0 for no effect and ±100 for the full control effect
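GST-E1A and His-tagged CtBP (125 nM each as 5X stock) were preincubated with pin-transferred compound for 2 h at 37 °C in the dark, then glutathione donor and nickel acceptor beads were added for 1 h before AlphaScreen reading.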
L3MBTL1 inh-1 = qHTS Assay for the Inhibitors of L3MBTL1; Lethal(3)malignant brain tumor-like protein 1 (Homo sapiens), Q9Y468; AlphaScreen L3MBTL1–H3K9me1 peptide binding; Potency, µM (titrated, usually from 57.1 µM), without a hit: at the highest dose activity, negative = inhibition, actives largely listed as inhibitors; actives 0.66% (n = 230,000); note: potency is the fitted concentration of half-maximal effect; % is set by controls: 0 for no effect and ±100 for the full control effect; nearly all actives have a fitted effect of over 60% in size
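Read-out is AlphaScreen signal from streptavidin donor and nickel chelate acceptor beads (10 ug/mL final each) bridging L3MBTL1 (50 nM) and biotinylated K9-monomethylated H3(1-15) peptide (75 nM), after 30 min compound exposure at room temperature.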
Eya2 inh = qHTS Assay for Inhibitors of the Phosphatase Activity of Eya2; Potency, µM (doses to about 76.9 µM), without a hit: at the highest dose activity, negative = inhibition, hits mostly inhibitors; actives 0.006% (n = 330,000); AID 488837, 2010; Protein phosphatase EYA2 (Homo sapiens), O00167; recombinant Eya2, OMFP fluorescence dephosphorylation (OMFP is methylfluorescein phosphate); note: potency is the fitted concentration of half-maximal effect; % is set by controls: 0 for no effect and ±100 for the full control effect
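Eya2 protein (added as 0.2 uM solution) was preincubated with compound for 10 min at ambient temperature in 50 mM HEPES pH 7.5, 50 mM NaCl, 5 uM MgCl2, 0.05% BSA, 1 mM DTT. OMFP (added at 50 uM) then reacted 10 min; fluorescence read at 485/525 nm.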
Six1-Eya2 inh = qHTS Assay for Inhibitors of the Six1/Eya2 Interaction | AlphaScreen GST-Six1/His-Eya2 binding, biochemical; active compounds read low | activity change, % (test concentration not listed) | actives 0.56% (n = 360,000); in the data active = activity change below about -65%; inconclusive = mostly about -30% to -63%; note: % is set by controls: 0 for no effect and ±100 for the full control effect
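Six1/Eya2 binding was read as AlphaScreen signal after compounds were pinned into GST-Six1 plus His-tagged Eya2 (5X stock 250/500 nM) in pH 8.0 Tris/NaCl/TCEP buffer, beads added, then incubated 1 h, 37 C, dark.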
L3MBTL1 inh-2 = qHTS Assay for the Inhibitors of L3MBTL1: Hit Validation | actives 91% (n = 500) | Potency, µM, most hits filed as inhibitors | L3MBTL1 methyl-lysine binding inhibition, biochemical qHTS | AID 540279, 2011 | shares compounds with L3MBTL1 inh-1; note: potency is the fitted concentration of half-maximal effect; nearly all actives have a fitted effect of over 70% in size
AlphaScreen ctr2 = qHTS Assay for the Inhibitors of L3MBTL1: Hit Validationin AlphaScreen Counterscreen. Potency, µM (titrated, usually from 57.1 µM), inactives show top-dose activity change, negative = inhibition, usual class: inhibitors. shares compounds with L3MBTL1 inh-1. AID 602224, 2012. AlphaScreen counterscreen, signal inhibition. 500 tested, under 10 active; note: potency is the fitted concentration of half-maximal effect; 0% is about no effect
* = called active by the depositor; ? = inconclusive; / = not tested or not shown; [ ] = dose if it differs, or a comment. This is a sample that favours compounds with a hit; in the whole collection about 0.9% have one here. Unless noted, calls come from the whole dose curve; as a rule, active = well fitted curve in the direction sought with a large enough effect; inconclusive = small, poorly fitted or top-dose-only effect, or another doubt; inactive = no such curve, though single readings can be large; an effect the other way counts as inactive or inconclusive.

SMILES	B2AR arrestin	CtBP-E1A blk	L3MBTL1 inh-1	Eya2 inh	Six1-Eya2 inh	L3MBTL1 inh-2	AlphaScreen ctr2
O=C(Nc1cccc2cccnc12)c1cccc2ccccc12	-1.1%	13.7	/	1.8%	12.0	/	/
CC(=O)c1ccccc1Oc1cc(NN2CCCCC2)c([N+](=O)[O-])cc1[N+](=O)[O-]	-0.6%	?	20µM*	-9.8%	?	26.7*	?
O=c1cc(/N=C/c2coc3cc(Br)ccc3c2=O)[nH]c(=S)[nH]1	-0.6%	-14.0	0.9%	-2.3%	-15.0	/	/
CCCCn1c(NS(=O)(=O)c2ccc(C)cc2)c(S(=O)(=O)c2ccccc2)c2nc3ccccc3nc21	-0.5%	-4.3	5.01µM*	-10.4%	0.8	21.2*	0.2%
S=C(NCc1ccccn1)Nc1ccc(Cl)c(Cl)c1	?	-0.2	3.5%	-4.3%	-4.9	/	/
O=C(Nn1cc(C(=O)Nc2ccccc2F)c2ccccc2c1=O)c1cnccn1	-0.1%	?	39.8µM*	16.4%	-78.0*	?	35.9%
COC(=O)\C(C(C)=O)=C(/C=C/C=C/C=C/N(C)C)N(C)C	-0.5%	1.2	7.08µM*	-3.3%	?	2.99*	?
CC(C)C1Nc2ccc(C(=O)O)cc2C2C=CCC21 (stereo unspecified)	-0.4%	-10.7	4.47µM*	6.9%	?	2.99*	-20.0%
CCOC(=O)c1c(C)[nH]c(C)c1S(=O)(=O)N1CCN(C(=O)c2ccco2)CC1	-0.3%	/	/	3.8%	3.0	/	/
O=C(c1ccccc1O)N1CCOCC1	-0.4%	10.8	3.7%	11.5%	3.1	/	/
Cc1[nH]c(=O)[nH]c(=O)c1/C=N/NC(=O)[C@@H](NC(=O)OC(C)(C)C)C(C)C	0.8%	-25.2	8.5%	17.8%	-13.3	/	/
CC1=CN2C(=N)/C(=C/c3ccc([N+](=O)[O-])o3)C(=O)N=C2S1	-0.2%	-24.6	35.5µM*	1.6%	?	13.4*	-8.9%
CC(=O)Nc1ccc(C(=O)/C=C/c2ccco2)cc1	-0.1%	-7.7	31.6µM*	0.6%	?	9.47*	-10.4%
CCOC(=O)/C(C#N)=C/c1cccn1-c1ccc(Cl)cc1	-0.3%	1.7	-0.8%	9.3%	-6.5	/	/
O=C(O)C1C2C=CC(O2)C1C(=O)NCCC1=CCCCC1 (stereo unspecified)	-0.4%	-0.6	17.8µM*	7.9%	-2.4	3.77*	1.7%
O=C(O)c1ccc(N2CCc3ccccc32)c([N+](=O)[O-])c1	0.2%	-3.4	/	-8.0%	-7.5	/	/
O=C(NCCCn1ccnc1)/C(=C\c1ccccc1Cl)NC(=O)c1ccccc1	0.4%	-3.3	/	22.7%	6.6	/	/
Oc1[nH]c2ccccc2c1N=NC(=S)N1CCOCC1	5.0%	-65.8*	28.2µM*	-26.0%	-91.7*	21.2*	?
Cc1nc2ccccc2c(=O)n1-c1cccc(NC(=O)c2cccs2)c1	-0.3%	-4.9	-4.8%	-27.4%	-10.3	/	/
CCOc1cccc(CNc2ccc(O)cc2)c1OCc1ccc(Cl)cc1Cl	?	-26.4	?	-5.7%	18.0	/	/
Cc1ccc(/C=C/S(=O)(=O)NCC(=O)OCC(=O)Nc2ccc(C(N)=O)cc2)cc1	-0.2%	-6.4	6.1%	-17.3%	-4.4	/	/
Cc1ccc(NC(=O)CN2C(=O)N/C(=C\c3cccn3-c3cccc(C(=O)O)c3)C2=O)cc1	0.1%	13.1	10µM*	16.3%	?	2.12*	6.3%
CC(Cc1c[nH]c2ccccc12)C(=O)O (stereo unspecified)	-0.5%	-11.3	2µM*	13.6%	-13.0	2.99*	2.4%
